# Reference: PubChem BioAssay (NCATS)
# Results filed as inconclusive are left out. Entries that show only a call come without a potency. A number with no mark means an inactive call. Activity calls are given as the source filed them. Calls follow the shape of the dose curve; as a rule, active = well fitted curve in the direction sought with a large enough effect; inconclusive = small, poorly fitted or top-dose-only effect, or another doubt; inactive = no such curve, though single readings can be large; an effect the other way counts as inactive or inconclusive. Where a SMILES comes first, the peptide text is derived from it. [ ]: non-standard residue; d: D form. dPhe(4-Cl) = N[C@H](Cc1ccc(Cl)cc1)C(=O)O; d2Nal = N[C@H](Cc1ccc2ccccc2c1)C(=O)O; dCit = NC(=O)NCCC[C@@H](N)C(=O)O; d3Pal = N[C@H](Cc1cccnc1)C(=O)O
# Key:
# [1] = P-glycoprotein substrates identified in KB-8-5-11 adenocarcinoma cell line, qHTS therapeutic library screen (AID 1346987); also: nearly all actives have a fitted effect of over 65% in size; also: potency is read from the fitted curve at half-maximal effect; as to activity change, negative = cytotoxicity: series mostly up to about 44 µM
# Summary of the method: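 Compounds are pinned in dose-response onto KB-8-5-11 cells (500 cells/well, colchicine-free medium) and left 72 h at 37 degree C. CellTiter-Glo luminescence then yields AC50 values.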
# [2] = P-glycoprotein substrates identified in KB-3-1 adenocarcinoma cell line, qHTS therapeutic library screen (AID 1346986); also: nearly all actives have a fitted effect of over 60% in size
# Summary of the method: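 In 1536-well format, 500 cells/well received pinned compound titrations and were incubated 72 h, 5% CO2. Viability was read by CellTiter-Glo; cytotoxic if AC50 < 10 uM and efficacy >50%.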
smiles,measurement,setting,value
O=C(O)c1ccc(OC2OC(CO)C(O)C(O)C2O)cc1 (stereo not drawn),Potency,[1],inactive
COc1ccc(-c2ccc3c(N4CCOCC4)nc(N4CC(C)OC(C)C4)nc3n2)cc1CO (stereo not drawn),Potency,[1],651 nM (active)
c1cc(OCCCN2CCCCC2)ccc1CN1CCCCC1,Potency,[1],inactive
Cc1nc([C@](C)(O)CO)sc1-c1cnc(N)c(O[C@H](C)c2cc(F)ccc2-n2nccn2)c1,Potency,[1],11600 nM (active)
CC1=C(/C=C/C(C)=C\C=C\C(C)=C/C(=O)O)C(C)(C)CCC1,Potency,[2],inactive
same,Potency,[1],inactive
Nc1nc2c(c(=O)[nH]1)C[C@@H](CCc1ccc(C(=O)N[C@@H](CCC(=O)O)C(=O)O)cc1)CN2,Potency,[1],58 nM (active)
CC(O)c1cc(C(=O)N[C@@H](C)Cn2ccc(-c3ccc(C#N)c(Cl)c3)n2)n[nH]1 (stereo partly drawn),Potency,[1],inactive
CC1(C(=O)O)CCCC2(C)C3CCC4CC3(CCC12)CC4=O (stereo not drawn),Potency,[1],inactive
Cc1c(F)cc(C(=O)NC2CC2)cc1-c1c(F)cn2c(C(C)(C)C)nnc2c1F,Potency,[1],inactive
COC(=O)c1cc(OC)c(O[C@@H]2O[C@@H](C)[C@H](O)[C@@H](O)[C@H]2O)c(OC)c1,Potency,[1],inactive
CC1=C(CO)C(=O)O[C@@H]([C@@H](C)[C@H]2CC[C@H]3[C@@H]4C[C@H]5O[C@]56[C@@H](O)C=CC(=O)[C@]6(C)[C@H]4CC[C@]23C)C1,Potency,[1],2520 nM (active)
COc1ccc(CCO[C@@H]2O[C@H](CO[C@@H]3OC[C@H](O)[C@H](O)[C@H]3O)[C@@H](O)[C@H](O)[C@H]2O)cc1,Potency,[1],inactive
CC1=CC(=O)[C@H]2C(C)(C)CCC[C@]2(C)[C@@]1(O)CO,Potency,[1],inactive
Cc1cnc(NC(=O)Nc2cc(Br)c(C)cc2OCC2CNCCO2)cn1 (stereo not drawn),Potency,[1],8200 nM (active)
CC1OC(OC2C(CO)OC(OCC3OC(OC(=O)C45CCC(C)(C)CC4C4=CCC6C7(C)CCC(OC8OC(CO)C(O)C(OC9OC(CO)C(O)C(O)C9O)C8O)C(C)(C)C7CCC6(C)C4(C)CC5)C(O)C(O)C3O)C(O)C2O)C(O)C(O)C1OC1OC(CO)C(O)C(O)C1O (stereo not drawn),"activity change, negative = cytotoxicity",[1],9.79% [at 9.29 µM]
CC(C)(C)c1ccc(S(=O)(=O)NCc2ccc(C(=O)Nc3cccnc3)cc2)cc1,Potency,[1],1160 nM (active)
COC(=O)C12C(=O)C(C)=C(O)C1(C)C(C)=CC1C3(CO)CCC(O)C(C)(C)C3CCC12C (stereo not drawn),Potency,[1],inactive
CC(=O)NC[C@H]1CN(c2ccc(N3CCN(C(=O)CO)CC3)c(F)c2)C(=O)O1,Potency,[1],inactive
CC(=O)O[C@H]1C[C@@](O)(C(C)C)C2[C@@H](OC(=O)c3ccc(O)cc3)C[C@@]3(C)O[C@H]3C[C@]21C (stereo partly drawn),Potency,[1],inactive
CC(=O)OC[C@]12[C@H](OC(C)=O)C(=O)[C@@H]3[C@@H](OC(C)=O)[C@@]14O[C@@]3(C)COC(=O)c1cccnc1[C@@H](C)[C@H](C)C(=O)O[C@@H]([C@H](O)[C@@H]2OC(C)=O)[C@]4(C)O,Potency,[1],inactive
COc1ccc(N(C)c2nc(C)nc3ccccc23)cc1,Potency,[1],6.5 nM (active)
CCNCc1nc2c(N)nc3ccccc3c2n1CC(C)(C)O,Potency,[1],inactive
CC[C@]1(O)CC2CN(CCc3c([nH]c4ccccc34)[C@@](C(=O)OC)(c3cc4c(cc3OC)N(C=O)[C@H]3[C@@](O)(C(=O)OC)[C@H](OC(C)=O)[C@]5(CC)C=CCN6CC[C@]43[C@@H]65)C2)C1 (stereo partly drawn),Potency,[1],2270 nM (active)
COC(=O)c1ccc(OC(CO)C(O)c2ccc(O)c(OC)c2)c(OC)c1 (stereo not drawn),Potency,[1],inactive
C=C(C(=O)O)C1CCC2(C)CCC(O)C(C)(O)C2C1 (stereo not drawn),Potency,[1],inactive
CC(C)CC(=O)OC1OC=C(CO[C@@H]2O[C@H](CO)[C@@H](O)[C@H](O)[C@H]2O)C2CC(O)C(O)(CO)C12 (stereo partly drawn),Potency,[1],inactive
C=C(C(=O)O)C1CCC2(C)CCCC(C)(O)C2C1 (stereo not drawn),Potency,[2],inactive
same,Potency,[1],inactive
Cc1ccc(S(=O)(=O)c2ccc([N+](=O)[O-])o2)cc1,Potency,[1],4610 nM (active)
CC12CCC(OC3OC(CO)C(O)C(OC4OC(CO)C(O)C(O)C4O)C3O)CC1CCC1C2CCC2(C)/C(=C3/COC(=O)C3)CCC12O (stereo not drawn),Potency,[1],inactive
CC(=O)O[C@]1(C(C)=O)CC[C@H]2[C@@H]3C[C@H](C)C4=CC(=O)C=C[C@]4(C)[C@@]3(F)[C@@H](O)C[C@@]21C,Potency,[2],inactive
same,Potency,[1],inactive
CC(=O)N[C@H](Cc1ccc2ccccc2c1)C(=O)N[C@H](Cc1ccc(Cl)cc1)C(=O)N[C@H](Cc1cccnc1)C(=O)N[C@@H](CO)C(=O)N[C@@H](Cc1ccc(O)cc1)C(=O)N[C@H](CCCNC(N)=O)C(=O)N[C@@H](CC(C)C)C(=O)N[C@@H](CCCN=C(N)N)C(=O)N1CCC[C@H]1C(=O)N[C@H](C)C(N)=O (Ac-[d2Nal][dPhe(4-Cl)][d3Pal]SY[dCit]LRP[dA]-NH2),Potency,[1],inactive
CC(O)/C=C/C1(O)C(C)C(O[C@@H]2O[C@H](CO)[C@@H](O)[C@H](O)[C@H]2O)C(O)CC1(C)C (stereo partly drawn),Potency,[1],inactive
C[C@@H]1C[C@@H]2O[C@H]2/C=C\C=C\C(=O)Cc2c(Cl)c(O)cc(O)c2C(=O)O1,Potency,[1],1010 nM (active)
C[C@@H]1CCC2C(C)(C)[C@H](O)CC[C@]2(C)[C@@]12Cc1c(O)cc3c(c1O2)CNC3=O (stereo partly drawn),Potency,[1],inactive
CC1=CCC2C(C)(C)CCC[C@]2(C)[C@@]12CC[C@](C)(CC(=O)O)O2 (stereo partly drawn),Potency,[1],inactive
C[C@@H]1O[C@@H](O[C@H]2[C@H](O)[C@@H](O)[C@H](OC[C@H]3O[C@@H](OC(=O)[C@]45CCC(C)(C)C[C@H]4C4=CCC6[C@@]7(C)CC[C@H](O[C@@H]8OC[C@H](O)[C@H](O[C@@H]9O[C@H](CO)[C@@H](O)[C@H](O)[C@H]9O)[C@H]8O)[C@@](C)(CO)C7CC[C@@]6(C)[C@]4(C)CC5)[C@H](O)[C@@H](O)[C@@H]3O)O[C@@H]2CO)[C@H](O)[C@H](O)[C@H]1O (stereo partly drawn),outcome,[1],inactive [at 9.29 µM]
O=C1CSc2ccccc2N1Cc1cccc(C(F)(F)F)c1,Potency,[1],inactive
C[C@@]12C[C@]3(O)O[C@H](O1)[C@]1(COC(=O)c4ccccc4)[C@H]3C[C@@]12O[C@@H]1O[C@H](CO)[C@@H](O)[C@H](O)[C@H]1O,Potency,[1],inactive
C=CC(C)(O)CC[C@H]1C(=C)CCC2[C@](C)(C(=O)O)CCC[C@@]21C (stereo partly drawn),Potency,[1],inactive
COc1ccc(C(=O)C2CCN(CC(=O)N(Cc3nc4c(c(=O)[nH]3)COCC4)CC3CC3)CC2)cc1,Potency,[1],inactive
COc1cc(C(=O)NC2CCN(C)CC2)c(F)cc1Nc1ncc2c(n1)N(C1CCCC1)CC(F)(F)C(=O)N2C,Potency,[1],51.7 nM (active)
CC1=CC2/C=C(\C)CC[C@@H](O)[C@@H](O)[C@@H]3O[C@@H]3C(=O)[C@]23C(=O)N[C@@H](CC(C)C)[C@@H]3[C@@H]1C (stereo partly drawn),Potency,[1],inactive
COc1cc2c(cc1OC)N1C(=O)C[C@]34C=CCN5CC[C@@H]2[C@@H](CC3)[C@]514,Potency,[1],inactive
CC(CCC1(O)OC2CC3C4CCC5CC(O[C@@H]6O[C@H](CO)[C@@H](O)[C@H](O)[C@H]6O[C@@H]6O[C@@H](C)[C@H](O)[C@@H](O)[C@H]6O)C(O)CC5(C)C4CCC3(C)C2C1C)CO[C@@H]1O[C@H](CO)[C@@H](O)[C@H](O)[C@H]1O (stereo partly drawn),"activity change, negative = cytotoxicity",[1],1.44% [at 9.29 µM]
CCCC(=O)O[C@@H]1[C@@H]2[C@@H](OC(C)=O)[C@]3(C)C(=O)[C@H]4[C@@H](OC(C)=O)C(C)(C)C[C@H]4[C@]3(C)C(=O)[C@@]2(OC(C)=O)C[C@@H]1C,Potency,[1],inactive
COc1ccc2c(OC)c3ccoc3nc2c1OC,Potency,[1],inactive
C#CCN(Cc1cc2c(=O)n(C)c(CN3CCN(C)CC3)nc2cc1Cl)c1ccc(C(=O)NCc2cccnc2)cc1,Potency,[1],259 nM (active)
COC(=O)C[C@H]1C(C)(C)[C@H](OC(C)=O)C2CC3=C4CC(=O)O[C@@H](c5ccoc5)[C@]4(C)CCC3[C@@]1(C)C2=O (stereo partly drawn),Potency,[1],inactive
COc1cc2oc(-c3ccc(O)cc3O)cc2c(OC)c1CC=C(C)C,Potency,[1],inactive
CC(C)C(C#N)O[C@@H]1O[C@H](CO[C@@H]2O[C@@H](C)[C@H](O)[C@@H](O)[C@H]2O)[C@@H](O)[C@H](O)[C@H]1O (stereo partly drawn),Potency,[1],inactive
COc1ccc(C2COc3cc(O)ccc3C2)c(O)c1 (stereo not drawn),Potency,[1],inactive
NCCCNc1ccc(Nc2nccc(Nc3cc(C4CC4)[nH]n3)n2)cc1,Potency,[1],1300 nM (active)
C[C@H](C(=O)NC1CCCC1)N(C(=O)Cn1nnc(-c2ccc3c(c2)OCO3)n1)C1CCCCC1,Potency,[1],inactive
O=C(CO)[C@@H](O)[C@H](O[C@@H]1O[C@H](CO)[C@H](O)[C@H](O)[C@H]1O)[C@H](O)CO,Potency,[1],inactive
CC(C)(C#N)c1ccc(N2C(=O)OCc3cnc4ccc(-c5cnc6ccccc6c5)cc4c32)cc1,Potency,[1],3660 nM (active)
COc1ccc2nc(S(=O)(=O)Cc3ncc(C)c(OC)c3C)[nH]c2c1,Potency,[1],inactive
C/C=C1\[C@H](O[C@@H]2O[C@H](CO)[C@@H](O)[C@H](O)[C@H]2O)OC=C(C(=O)OC)[C@H]1CC(=O)O,Potency,[1],inactive
CC(C)C(CO)Nc1nc(Nc2ccc(C(=O)O)c(Cl)c2)c2ncn(C(C)C)c2n1 (stereo not drawn),Potency,[1],inactive
C=C[C@H]1[C@H](O[C@@H]2O[C@H](CO)[C@@H](O)[C@H](O)[C@H]2O)OC=C(C(=O)OC)[C@H]1CC(=O)O,Potency,[1],inactive
C[C@@H]1O[C@@H](O[C@H]2[C@H](OC(=O)[C@]34CCC(C)(C)C[C@H]3C3=CCC5[C@@]6(C)CC[C@H](O[C@@H]7O[C@H](C(=O)O)[C@@H](O)[C@H](O)[C@H]7O[C@@H]7O[C@H](CO)[C@H](O)[C@H](O)[C@H]7O)[C@@](C)(C=O)C6CC[C@@]5(C)[C@]3(C)C[C@H]4O)O[C@H](C)[C@H](O[C@@H]3O[C@H](C)[C@H](O)[C@H](O)[C@H]3O)[C@@H]2O)[C@H](O)[C@H](O)[C@H]1O[C@@H]1OC[C@@H](O)[C@H](O[C@@H]2O[C@H](CO)[C@@H](O)[C@H](O)[C@H]2O)[C@H]1O (stereo partly drawn),outcome,[1],inactive [at 5.11 µM]
